Bioassay records deposited in PubChem BioAssay by National Center for Advancing Translational Sciences (NCATS).
TSHR antag: human thyrotropin receptor antagonism; P16473; TSHR-expressing cells, TSH-stimulated cAMP HTRF, 2 h; active compounds read low; activity change, negative = inhibition, % at 11.5 µM; 330,000 compounds, 0.2% hits; AID 504810;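 active = activity change below a set negative limit, meaning inhibition stronger than a set level, cut at about -70% in these data; inconclusive = activity change between two set negative limits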; also: % is scaled to controls: 0 for no effect and ±100 for the full control effect
Target sequence (P16473 whole entry, looked up): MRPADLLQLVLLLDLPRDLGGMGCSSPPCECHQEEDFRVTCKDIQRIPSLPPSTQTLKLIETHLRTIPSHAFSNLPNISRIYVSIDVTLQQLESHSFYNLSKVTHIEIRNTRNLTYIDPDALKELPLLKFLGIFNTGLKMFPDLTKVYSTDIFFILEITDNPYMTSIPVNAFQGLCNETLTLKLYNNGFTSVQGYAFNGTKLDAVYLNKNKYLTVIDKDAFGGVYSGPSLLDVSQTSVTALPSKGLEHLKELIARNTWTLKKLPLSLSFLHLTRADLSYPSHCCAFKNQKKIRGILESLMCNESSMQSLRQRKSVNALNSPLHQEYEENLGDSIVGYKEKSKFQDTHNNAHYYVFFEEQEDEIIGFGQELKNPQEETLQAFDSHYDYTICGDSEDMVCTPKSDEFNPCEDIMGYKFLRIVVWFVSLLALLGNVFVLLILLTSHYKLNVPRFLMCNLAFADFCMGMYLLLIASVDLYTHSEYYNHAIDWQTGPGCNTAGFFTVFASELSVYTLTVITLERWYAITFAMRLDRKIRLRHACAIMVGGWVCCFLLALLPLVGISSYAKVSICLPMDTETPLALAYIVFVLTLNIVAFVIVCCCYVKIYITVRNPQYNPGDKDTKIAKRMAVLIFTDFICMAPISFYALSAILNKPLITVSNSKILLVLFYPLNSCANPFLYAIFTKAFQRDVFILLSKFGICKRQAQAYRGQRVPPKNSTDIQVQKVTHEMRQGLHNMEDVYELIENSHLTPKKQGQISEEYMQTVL
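Antagonism was scored as loss of TSH-driven cAMP in TSHR cells, stimulated with 4nM TSH (EC80) for 2 hours at 37 deg C and detected by homogeneous HTRF competition immunoassay.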
Vif-APOBEC3F blk: inhibitors of Vif-A3F interaction | AID 602313 | HeLa A3F-eYFP + Vif (tagged APOBEC3F with the HIV-1 protein that degrades it), YFP fluorescence increase | 390,000 compounds, 0.2% hits | Potency, µM (series often up to 46.1 µM), for the others: at the highest dose activity, negative = active; also: potency is read from the fitted curve at half-maximal effect; % of control where 0% means no effect; nearly all actives have a fitted effect of over 65% in size
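HeLa cells stably expressing A3F-eYFP plus Vif, plated and incubated overnight at 37 deg C, then exposed to compounds overnight at 37 deg C. Blocked degradation read as raised yellow fluorescence (Ex 488/Em 500-530).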
PLK1 PBD block: inhibitors of human PLK1 polo-box domain binding; Plk1 PBD binding of FITC phosphopeptide, fluorescence polarization; 360,000 compounds, 2.8% hits; Potency, µM, for inactives: max response, negative = inhibition, usual class: inhibitors; P53350; also: potency is read from the fitted curve at half-maximal effect; series mostly up to about 57 µM; % is scaled to controls: 0 for no effect and ±100 for the full control effect; nearly all actives have a fitted effect of over 65% in size
VDR inhibitor: vitamin D3 receptor (human) inhibition; 400,000 compounds, 0.93% hits; P11473; Potency, µM, for the others: max response, negative = inhibition, hits mostly inhibitors; VDR-SRC2-3 peptide fluorescence polarization, 2 h; also: potency is read from the fitted curve at half-maximal effect; % is scaled to controls: 0 for no effect and ±100 for the full control effect
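Reagent solutions, kept cold and dark, are dispensed first; compounds are then pinned in at 23 nl, plates briefly spun, and incubated 2 h at ambient temperature. Inhibition of VDR–SRC2-3 peptide binding is read by fluorescence polarization.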
Vif-APOBEC3G blk: blocks the Vif interaction with human APOBEC3G; 410,000 compounds, 0.076% hits; HeLa A3G-eYFP + Vif (tagged APOBEC3G with the HIV-1 protein that degrades it), YFP fluorescence, overnight; Potency, µM (series often up to 46.1 µM), for inactives: at the highest dose activity, negative = active, most hits filed as inhibitors; AID 602310; Q9HC16; also: potency is read from the fitted curve at half-maximal effect; % is scaled to controls: 0 for no effect and ±100 for the full control effect; nearly all actives have a fitted effect of over 60% in size
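Read-out is eYFP fluorescence (Ex 488/Em 500-530) from Vif-expressing HeLa A3G-eYFP cells; more signal means A3G escaped Vif-mediated degradation. Cells plated overnight, compound pinned in, incubated overnight at 37 deg C.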
TbPYK confirm: Trypanosoma brucei pyruvate kinase inhibition, cherry-pick confirmation. shares compounds with PLK1 PBD block. recombinant TbPYK, Kinase-Glo ATP luminescence. Potency, µM (titrated, usually from 76.9 µM), without a hit: top-dose activity change, negative = inhibition, usual class: inhibitors. 890 compounds, 67% hits. AID 720569; also: potency is read from the fitted curve at half-maximal effect; % is scaled to controls: 0 for no effect and ±100 for the full control effect; nearly all actives have a fitted effect of over 70% in size
TbPYK orthogonal: TbPYK inhibition, orthogonal confirmation; shares compounds with PLK1 PBD block; recombinant TbPYK, ADP-Glo luminescence, 60 min; Potency, µM (top dose mostly 76.9 µM), for the others: at the top dose activity change, negative = inhibition, hits mostly inhibitors; 890 compounds, 62% hits; AID 720584; also: potency is read from the fitted curve at half-maximal effect; % is scaled to controls: 0 for no effect and ±100 for the full control effect; nearly all actives have a fitted effect of over 75% in size
* marks the source's active call; other numbers are inactive results; ? = inconclusive; / = no result shown. Rows were chosen to be rich in hits. Some 3.1% of all compounds tested hit in one or more screens of this group. Unless noted, calls follow the shape of the dose curve; as a rule, active = well fitted curve in the direction sought with a large enough effect; inconclusive = small, poorly fitted or top-dose-only effect, or another doubt; inactive = no such curve, though single readings can be large; an effect the other way counts as inactive or inconclusive.

SMILES	TSHR antag	Vif-APOBEC3F blk	PLK1 PBD block	VDR inhibitor	Vif-APOBEC3G blk	TbPYK confirm	TbPYK orthogonal
Cc1nc(N2CCc3ccccc3C2)[nH]c(=O)c1CCC(C)C	7.7	-17.6%	-1.2%	5.1%	0.3%	/	/
CSCC[C@H](N)C(=O)N[C@@H](C)C(=O)NCC(=O)N[C@@H](CCCN=C(N)N)C(=O)N[C@@H](CO)C(=O)NCC(=O)N[C@@H](CC(=O)O)C(=O)N[C@@H](CO)C(=O)N[C@@H](CC(=O)O)C(=O)N[C@@H](CCC(=O)O)C(=O)N[C@@H](CC(=O)O)C(=O)N[C@@H](CC(C)C)C(=O)N[C@@H](CC(C)C)C(=O)N[C@@H](CCCCN)C(=O)N[C@@H](C)C(=O)N[C@H](C(=O)O)C(C)C	/	/	/	0.5%	/	/	/
Cc1cnnc2ccccc12	/	/	/	/	-0.3%	/	/
Cc1cc(N=Cc2c(O)ccc3cc(Br)ccc23)no1	-7.2	?	5.32µM*	-16.5%	-5.8%	17.8µM*	7.08µM*
Cc1ccc(CCNC(=O)C2CCCN(C(=O)c3cc4sccc4n3C)C2)cc1 (stereo not given)	-1.9	-1.6%	-9.0%	-2.9%	-1.0%	2.51µM*	10µM*
Cc1cc(C)nc(Sc2nc(Cl)nc(N(c3ccccc3)c3ccccc3)n2)n1	50.0	-0.8%	13.4µM*	22.4µM*	?	?	35.5µM*
N#C/C(=C/c1ccc(C(=O)O)cc1)C(=O)NCc1ccccc1	-12.0	-4.5%	-1.2%	-23.0%	-1.0%	/	/
Cc1ccc(N(CC(=O)Nc2cccc(Cl)c2C)S(=O)(=O)c2c(C)noc2C)cc1	/	-6.7%	/	-14.9%	-4.1%	/	/
COc1ccc(C(=O)Nc2ccccc2C(=O)N2CCCCCC2)cc1OC	12.4	3.5%	-7.8%	-1.3%	-0.1%	/	/
COc1ccc(OC)c(-n2c(=S)[nH]c3c(sc(=S)n3-c3ccccc3)c2=O)c1	12.8	27.7%	-6.8%	32.1%	1.5%	15.8µM*	15.8µM*
COc1cc2c(cc1OC)C(c1ccc([N+](=O)[O-])cc1)NCC2 (stereo not given)	2.0	-7.0%	11.9%	-17.7%	1.8%	-5.6%	-8.7%
Cc1cc(NC(=O)C2CCCCC2)ncc1NC(=O)c1ccccn1	-5.2	3.4%	-8.3%	9.5%	-2.0%	/	/
CCOC(=O)C1(C)C(C(=O)OC)=C(c2ccc(OC)cc2)c2ccccc2N1C(=O)OC (stereo not given)	-11.9	3.6%	?	?	3.7%	?	?
O=C(NCc1ccco1)C1CCN(C(=O)N2CCOc3ccccc32)CC1	/	3.5%	/	13.6%	0.3%	/	/
Cc1cccc(NC(=O)CN2C(=O)N/C(=C/c3ccc(C)o3)C2=O)c1	11.9	-10.0%	2.9%	?	-1.8%	?	35.5µM*
Cc1cc(C)c2c(c1)-c1c(ssc1=S)C(C)(C)N2C(=O)CSc1nncn1C	12.5	-16.1%	-11.6%	?	-18.7%	14.1µM*	15.8µM*
CCCn1c(SCC(=O)c2cc(OC)ccc2OC)nnc1C(C)C	12.5	6.6%	?	-16.4%	1.2%	15.8µM*	15.8µM*
COc1cc(/C=C(/C(=O)O)c2ccc(-c3ccccc3)cc2)cc(OC)c1OC	-9.6	0.2%	-16.6%	-6.5%	?	/	/
Cc1cc2nc3c(=O)[nH]c(=O)nc-3n(CC(O)C(O)C(O)COP(=O)(O)O)c2cc1C (stereo not given)	/	/	/	-17.0%	/	/	/
O=c1[nH]c(=O)n(C2CC(O)C(CO)O2)cc1Br (stereo not given)	/	-1.9%	-1.4%	6.4%	1.7%	12.6µM*	28.2µM*
Cc1onc(C(=O)Nc2sc3c(c2C(N)=O)CCCC3)c1[N+](=O)[O-]	1.4	-6.6%	10.6µM*	79.4µM*	-2.5%	15.8µM*	17.8µM*
O=C(Nc1cccc(Nc2ccccc2)c1)c1cnn2c1NC(=C1CC1)C=C2C(F)F	/	/	/	/	0.2%	/	/
COc1cccc(-c2ccc3c(N)c(C(=O)Nc4ccc(C)c(F)c4)sc3n2)c1	/	-6.9%	/	-1.5%	-4.5%	/	/
COc1ccc(N2CSC3=C(C#N)C(c4cc(OC)c(OC)cc4OC)CC(=O)N3C2)c(OC)c1 (stereo not given)	-4.4	0.1%	11.9µM*	44.7µM*	-1.2%	0.631µM*	2.82µM*
CC1OC(OCC2OC(Oc3cc(O)c4c(c3)OC(c3ccc(O)cc3)CC4=O)C(O)C(O)C2O)C(O)C(O)C1O (stereo not given)	/	/	/	-4.4%	/	/	/
SMILES	TSHR antag	Vif-APOBEC3F blk	PLK1 PBD block	VDR inhibitor	Vif-APOBEC3G blk	TbPYK confirm	TbPYK orthogonal
CCOC(=O)c1sc(N/N=C/c2ccccc2)nc1C	-6.6	-25.5%	8.44µM*	44.7µM*	-3.8%	14.1µM*	28.2µM*
COc1ccc(N2CSC3=C(C#N)C(c4ccc(OC)c(OC)c4)CC(=O)N3C2)c(OC)c1 (stereo not given)	-8.3	-8.2%	7.52µM*	31.6µM*	-4.4%	0.794µM*	5.01µM*
COC(=O)c1cc2oc(C)cc2n1Cc1ccc(Br)cc1F	/	1.5%	/	-16.9%	2.6%	/	/
CC(=O)Oc1ccc(N2C(=O)C3C4C=CC(CO)(O4)C3C2=O)cc1 (stereo not given)	11.6	3.7%	26.7µM*	44.7µM*	-4.1%	-48.2%	?
CCc1cc(-c2oncc2-c2ccc(OC)cc2)c(O)cc1OC	/	/	/	-4.3%	/	/	/
COc1ccc(/C=C2/SC(c3ccc(C)cc3)=NC2=O)cc1OC	0.1	-16.6%	-13.4%	50.1µM*	-13.7%	?	15.8µM*
CC(CCC(=O)O)C1CCC2C3CC[C@@H]4CCCC[C@@]4(C)C3CC[C@@]12C (stereo not given in full)	/	/	/	-20.1%	/	/	/
COc1ccc(C2CC(=O)N3CN(c4ccc(C)c(Cl)c4)CSC3=C2C#N)cc1OC (stereo not given)	1.4	-18.6%	?	22.4µM*	-6.4%	?	17.8µM*
COC(=O)[C@H](C)NC(=O)Nc1ccc(S(N)(=O)=O)cc1	14.4	-1.2%	-5.8%	-17.5%	-1.2%	/	/
CCOC(=O)NCCOC(=O)Nc1ccc(Cl)cc1	6.1	-8.5%	?	5.6%	11.4%	/	/
C=Cn1cc[n+](CC(=O)c2cc(C(C)(C)C)c(O)c(C(C)(C)C)c2)c1	15.9	2.3%	-2.6%	-10.5%	1.5%	/	/
CCCCC(=O)N(Cc1ccc2c(c1)OCO2)Cc1nc2ccccc2c(=O)[nH]1	-11.7	0.2%	6.7µM*	?	-2.6%	7.4%	2.2%
COc1ccc(CNC(=O)C(=O)NCC(c2ccco2)S(=O)(=O)c2ccc(Cl)cc2)cc1 (stereo not given)	/	-2.2%	/	8.1%	4.7%	/	/
C[C@H]1CCC/C=C/[C@@H]2C[C@H](O)C[C@H]2[C@H](O)[C@H](S(=O)c2ccc(O)cc2)CC(=O)O1 (stereo not given in full)	/	-1.2%	10.6µM*	?	-15.9%	17.8µM*	12.6µM*
Cc1cc(/C=C2\NC(=O)NC2=O)c(C)n1-c1ccc(N2CCOCC2)cc1	17.5	?	-6.5%	7.8%	-6.6%	/	/
O=C1C=CC(=O)N1CCCCCCN1C(=O)C=CC1=O	-98.6*	1.1%	3.36µM*	3.16µM*	-13.6%	7.08µM*	7.08µM*
Cc1nc(Nc2ccc(Cl)cc2Cl)sc1C(=O)Nc1ccccc1	-4.5	1.8%	-4.2%	-16.9%	-0.3%	/	/
